S1P4 antagonist = blocks the human S1P4 receptor. O95977. S1P4-expressing cells, antagonist mode, reporter read-out. inhibition, % at 4.98 µM. 220,000 compounds, 0.26% hits. AID 1510; in the data active = inhibition above about 29%;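 note: 0% = wells stimulated with agonist and 100% = vehicle wells without agonist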
EP2 mod = modulators of human EP2 prostaglandin E2 receptor | AID 940 | 260,000 compounds, 0.83% hits | EP2-expressing cells, cAMP HTRF FRET, PGE2 co-stimulation | induction, % at 25 µM | P43116;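 active = compounds whose cAMP rise, as percent of the full-agonist control response, exceeds 60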;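 note: rat C6 glioma line stably carrying human EP2 under a CMV promoter; the protocol text gives 20 µM as final concentration; 100% = response of wells given 1 µM PGE2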
S1P4 agonist = human S1P4 receptor agonism; O95977; S1P4-expressing cell line, agonist reporter assay; activation, % at 4.98 µM; 220,000 compounds, 0.35% hits; in the data active = activation above about 11%;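 note: 0% = DMSO vehicle and 100% = reference agonist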
S1P3 antagonist = antagonists of human S1P3 receptor; CHO S1P3 NFAT-BLA reporter, FRET fluorescence, antagonist mode; 170,000 compounds, 0.27% hits; inhibition, % at 4.98 µM;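 active = inhibition above the plate cutoff, the mean inhibition of test wells on that plate plus 3 SD, cut at about 28% in these data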;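 note: cells challenged with S1P at its EC80 of 0.8 µM; blue over green emission ratio from cleaved BLA substrate after 4 h stimulation; 0% = S1P-stimulated wells and 100% = unstimulated DMSO-only wells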
Target sequence (Q99500 whole entry, looked up): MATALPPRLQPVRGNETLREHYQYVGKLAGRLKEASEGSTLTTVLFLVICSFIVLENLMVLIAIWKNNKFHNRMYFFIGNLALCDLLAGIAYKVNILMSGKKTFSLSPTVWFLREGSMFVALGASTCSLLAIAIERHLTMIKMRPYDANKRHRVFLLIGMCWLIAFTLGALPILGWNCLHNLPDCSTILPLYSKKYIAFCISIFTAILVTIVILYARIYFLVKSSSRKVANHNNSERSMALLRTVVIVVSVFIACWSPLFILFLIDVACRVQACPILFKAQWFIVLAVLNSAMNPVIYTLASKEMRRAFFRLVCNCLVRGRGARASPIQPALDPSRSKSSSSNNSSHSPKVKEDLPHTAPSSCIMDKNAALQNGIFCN
EP2 antag = inhibitors of human EP2 prostaglandin E2 receptor. P43116. C6 glioma cells expressing human EP2, cAMP TR-FRET; cells stimulated with saturating PGE2. inhibition, % at 25 µM. 260,000 compounds, 0.52% hits. AID 1422;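 active = percent inhibition above 40 after rounding to a whole number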;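 note: rat C6 glioma host cells with rolipram phosphodiesterase inhibitor present; the protocol text gives 20 µM as final concentration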
EP2 confirm = EP2 receptor cAMP induction, counter-screens negative; 1,300 compounds, 47% hits; C6 glioma EP2 cells, cAMP HTRF induction; plus low (about EC15) PGE2 agonist; shares compounds with EP2 mod; calls only at 20 µM (by protocol);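 active = cAMP induction above 50% in the main assay while under 30% in all four parallel counter assays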;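 note: rat C6 glioma cells stably expressing human EP2 receptor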
S1P4 ag conf = confirmation of human S1P4 receptor agonists. shares compounds with S1P4 agonist. S1P4 agonist cell-based reporter assay. activation, % at 4.98 µM. 740 compounds, 7% hits. AID 1523; in the data active = activation above about 12%;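 note: 0% = vehicle and 100% = full reference agonist response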
S1P1 ag = activates human S1P1, counter-screen for S1P4 agonists; 740 compounds, 4% hits; shares compounds with S1P4 agonist; activation, % at 4.98 µM; S1P1 agonist cell-based assay, activation; in the data active = activation above about 21%;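 note: 0% = vehicle wells and 100% = reference agonist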
S1P4 antag cf = confirmation of human S1P4 receptor antagonists; 520 compounds, 71% hits; inhibition, % at 4.98 µM; AID 1524; shares compounds with S1P4 antagonist; S1P4-expressing cell line, antagonist mode, reporter read-out; in the data active = inhibition above about 30%
S1P1 antagonist = blocks human S1P1, counter-screen for S1P4 antagonists. 520 compounds, 37% hits. shares compounds with S1P4 antagonist. inhibition, % at 4.98 µM. cell-based S1P1 antagonist counterscreen, inhibition; in the data active = inhibition above about 40%;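 note: receptor stimulated with S1P near its EC80; 0% = agonist stimulated wells and 100% = vehicle only wells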
Numbers without * were called inactive; ! = repeats disagree. Hits are enriched below; roughly 2% of the tested compounds scored in any of these assays.

C[n+]1ccc(-c2ccncc2)cc1 was read as S1P4 antagonist 6, EP2 mod -2, S1P4 agonist 12*, S1P3 antagonist -5, EP2 antag 13, S1P4 ag conf -2 and S1P1 ag -8.
`COc1cccc(C2(NC(=O)c3cnn(C(C)C)c3)CCCC2)c1` gave EP2 mod -14.
COc1cccc(C2(O)CCN(CCNC(=O)c3cc(F)cc(F)c3)CC2)c1 was read as EP2 mod -16 and EP2 antag 12.
For Cc1ccc(C2=CCN(CC(=O)Nc3ccc4c(c3)OCCO4)CC2)o1 the results were EP2 mod -84.
For Cc1ccc(C)c(-c2nc(C)sc2CC(=O)N2CCCCC2CN2CCCC2)c1 (stereo not given) the results were EP2 mod -22 and EP2 antag 9.
For Cn1ccnc1C1(O)CC2CCC(C1)N2CC(=O)NCCc1ccccc1 (stereo not given) the results were EP2 mod 37.
CC(=O)NC1CC2CCCC(C1)N2 (stereo not given) was read as S1P4 antagonist -11, EP2 mod 8, S1P4 agonist 25*, S1P3 antagonist -17, EP2 antag 4, S1P4 ag conf -2 and S1P1 ag 5.
C=CCc1cc(C=C2C(=O)N(C)C(=O)N(C)C2=O)cc(OCC)c1OCc1ccccc1 was read as S1P4 antagonist -42, EP2 mod 88*, S1P4 agonist 3, S1P3 antagonist 10, EP2 antag 5 and EP2 confirm inactive.
`CN1CCC2(CC1)CC(NC=O)c1ccccc1O2` (stereo not given) gave S1P4 antagonist -2, EP2 mod -13, S1P4 agonist 13*, S1P3 antagonist -20, EP2 antag 10, S1P4 ag conf -1 and S1P1 ag -8.
For N#CC1=C(N)Oc2c(c(=O)oc3ccccc23)C1c1ccc(OCC(N)=O)cc1 (stereo not given) the results were EP2 mod -17 and EP2 antag 12.
For S=C1CN=C(c2ccccc2Cl)c2cc(Cl)ccc2N1 the results were S1P4 antagonist 0, EP2 mod 19, S1P4 agonist 27*, S1P4 ag conf -2 and S1P1 ag -5.
CN(C)CCN(Cc1ccccc1F)C(=O)Cc1nc2ccccc2[nH]1 was read as EP2 mod -29 and EP2 antag 9.
`O=C(CN1C(=O)CN=C(c2ccc(Cl)cc2)c2c1sc1c2CCCC1)NCc1ccco1` gave EP2 mod -33 and EP2 antag 27.
For O=c1[nH]sc2cc(F)ccc12 the results were S1P4 antagonist 31*, EP2 mod -25, S1P4 agonist -1, S1P3 antagonist -6, EP2 antag 6, S1P4 antag cf 91* and S1P1 antagonist 46*.
Screening C[C@@H]1O[C@@H](O[C@H]2C[C@@H](O)[C@]3(CO)[C@H]4[C@H](O)C[C@]5(C)[C@@H](C6=CC(=O)OC6)CC[C@]5(O)[C@@H]4CC[C@]3(O)C2)[C@H](O)[C@H](O)[C@H]1O returned S1P4 antagonist 33*, EP2 mod 0, S1P4 agonist -3, S1P3 antagonist -16, EP2 antag 9, S1P4 antag cf 58* and S1P1 antagonist 4.
Screening Cc1ccc2c(c1)C1CN(C)CCC1N2C(=O)Cc1cccs1 (stereo not given) returned S1P4 antagonist -17, EP2 mod -13, S1P4 agonist 1, S1P3 antagonist -15 and EP2 antag 6.
`O=C(CNC1CCCCC1)N1CCC2(CC1)OCCO2` gave S1P4 antagonist 0, EP2 mod 73*!, S1P4 agonist 5, EP2 antag 7 and EP2 confirm inactive.
Screening O=C(CN1C(=O)CN=C(c2ccccc2Cl)c2c1sc1c2CCCC1)NCc1cccs1 returned EP2 mod -74 and EP2 antag 10.
Screening CC(C)CCNC(=O)c1c(N)n(CC2CCCO2)c2nc3ccccc3nc12 (stereo not given) returned S1P4 antagonist -4, EP2 mod 69*, S1P4 agonist 12*, EP2 antag 4, EP2 confirm active, S1P4 ag conf 5 and S1P1 ag 12.
`NC(=NCCC[C@H](N)C(=O)O)N[N+](=O)[O-]` gave EP2 mod 86*!, EP2 antag 12 and EP2 confirm inactive.
Screening c1ccc(C[N+]23CN4CN(CN(C4)C2)C3)cc1 returned EP2 mod 13 and EP2 antag 6.
`COC[C@H]1OC(=O)c2coc3c2[C@@]1(C)C1=C(C3=O)C2CCC(=O)[C@@]2(C)C[C@H]1OC(C)=O` (stereo not given in full) gave EP2 mod 50, EP2 antag 15 and EP2 confirm inactive.
Screening COCCCNC(=O)c1c(NC(=O)c2ccccc2Cl)n(Cc2ccccc2)c2nc3ccccc3nc12 returned S1P4 antagonist -9, EP2 mod 21, S1P4 agonist 12*, EP2 antag 11, S1P4 ag conf 0 and S1P1 ag 2.
For O=C(c1cn(Cc2ccccc2)c2ccccc12)C1CC1 the results were S1P4 antagonist -3, EP2 mod 65*, S1P4 agonist 1, S1P3 antagonist 7, EP2 antag 12 and EP2 confirm inactive.
`Cc1cccc(Nc2nc(CC(=O)N(C)CCN3CCCCC3)cs2)c1` gave EP2 mod -29 and EP2 antag 2.
Screening CCn1nc(CC(=O)N(CCN(C)C)Cc2ccc(F)cc2)c2ccccc2c1=O returned EP2 mod -31 and EP2 antag 4.
Screening CCOC(=O)c1c(-n2c(C)cc(C=C3C(=O)NC(=O)NC3=O)c2C)sc2c1CCCC2 returned S1P4 antagonist 0, EP2 mod -14, S1P4 agonist 12*, S1P4 ag conf 29* and S1P1 ag 3.
For COC(=O)C[C@]1(C(=O)OC)CN(C#N)N(c2ccc(Cl)cc2)C12c1ccccc1-c1ccccc12 the results were S1P4 antagonist 55*, EP2 mod 56, S1P4 agonist -1, EP2 antag 6, S1P4 antag cf 120* and S1P1 antagonist 88*.
Screening Cc1ccc(C2=CCN(CC(=O)Nc3ccc4c(c3)OCO4)CC2)o1 returned EP2 mod -117 and EP2 antag 13.
